Measurements from PubChem BioAssay AID440 (NMMLSC, 2006).
About 180 (0.75%) of roughly 24,000 compounds were called active. No stated cut-off is given here; in the data, active means inhibition above about 30%; inconclusive means no clear call, values can overlap the other calls; inactive means below that. The full list was thinned out, with actives kept by preference.

The compounds below were run against fMet-Leu-Phe receptor (Homo sapiens) (UniProt P21462) (assay: small molecules displacing FPR fluorescent ligand – cell-based, FPRL1 counter-screen, flow cytometry, primary screen (AID 440;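 further: 0% = buffer wells and 100% = receptor blocker peptide wells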)). Settings: FPR-expressing cells, fluorescent ligand binding, stronger effect = higher value, concentration not given here.
Chain of fMet-Leu-Phe receptor (Homo sapiens) (P21462 whole entry, looked up): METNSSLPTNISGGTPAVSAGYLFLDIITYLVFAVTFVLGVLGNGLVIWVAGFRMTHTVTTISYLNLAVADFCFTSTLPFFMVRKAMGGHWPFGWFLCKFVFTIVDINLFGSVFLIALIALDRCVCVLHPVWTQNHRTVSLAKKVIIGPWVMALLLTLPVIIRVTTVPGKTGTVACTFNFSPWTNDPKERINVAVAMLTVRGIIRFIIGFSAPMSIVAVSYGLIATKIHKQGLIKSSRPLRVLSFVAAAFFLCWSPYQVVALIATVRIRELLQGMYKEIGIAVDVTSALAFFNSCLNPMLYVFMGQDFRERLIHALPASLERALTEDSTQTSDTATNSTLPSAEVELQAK
With `COc1c(F)c(F)c(C(=O)O)c(Nc2ccccc2C)c1F` the inhibition was -4.8% (inactive).
`CCOC(=O)Cn1c(N)c(C(=O)OC)sc1=S` was tested, and the inhibition was 1.5% (inactive).
`CC(=O)Nc1cc(C(=O)O)ccc1S(=O)(=O)c1ccc(Cl)cc1` was tested, and the inhibition was -2.3% (inactive).
In the case of `CCOC(=O)CSc1nc2c(c(=O)n(C)c(=O)n2C)n1Cc1ccccc1F`, the inhibition is reported as 4.7% (inactive).
For `CCOC(=O)CN1CC23C=CC(O2)C(C(=O)Nc2ccc(F)cc2)C3C1=O` (stereo not given), the inhibition was -4.5% (inactive).
With `O=C(Nc1ccccc1C(=O)N1CCOCC1)C1CCC(=O)N1C1CCCC1` (stereo not given) the inhibition was -0.6% (inactive).
In the case of `COc1ccc(CCNC(=O)C2CCN(c3nn4c(=O)cc(C)nc4s3)CC2)cc1OC`, the inhibition is reported as -2.7% (inactive).
`Cc1ccc2cccc(O)c2[n+]1[O-]` was tested, and the inhibition was 0.7% (inactive).
With `C=CCn1c(SCC(=O)NC23CC4CC(CC(C4)C2)C3)nc(O)cc1=O` the inhibition was 3.3% (inactive).
With `COc1cccc(N2C(=O)CC(N3CCN(S(=O)(=O)c4ccccc4)CC3)C2=O)c1` (stereo not given) the inhibition was -0.8% (inactive).
For `COc1ccccc1C(=O)N1CCN=C1SCc1cccnc1`, the inhibition was 0.1% (inactive).
For `COc1ccc(CC(NC(C)=O)C(=O)NC2CCN(C(=O)Nc3ccc(C#N)cc3)CC2)cc1OC` (stereo not given), the inhibition was 13.5% (inactive).
With `Cc1ccc(NC(=O)CN(C)S(=O)(=O)c2cnc[nH]2)cc1C` the inhibition was -11.5% (inactive).
With `CC1(C)C(=O)Nc2ccccc2N1C(=O)COC(=O)Cn1cnc2ccccc2c1=O` the inhibition was -1.5% (inactive).
In the case of `O=C(Nc1cccnc1)c1noc2c1CCCCC2`, the inhibition is reported as -1.9% (inactive).
For `CCCOc1ccc(/C(O)=C2/C(=O)C(=O)N(CCN(C)C)C2c2ccc(OC)c(OC)c2)cc1` (stereo not given), the inhibition was -5% (inactive).
`O=C(Nc1ccccc1)N(Cc1cccnc1)Cc1ccco1` was tested, and the inhibition was 4.3% (inactive).
In the case of `CCOC(=O)Cn1c(CN(Cc2ccccc2)Cc2ccccc2)nc2c1c(=O)[nH]c(=O)n2C`, the inhibition is reported as -0.1% (inactive).
`O=C(Cn1c(=O)n(Cc2ccco2)c(=O)c2ccccc21)NCC1CCCO1` (stereo not given) was tested, and the inhibition was 5.8% (inactive).
For `CCCOc1ccc(C2c3c(oc4cc(C)c(C)cc4c3=O)C(=O)N2CCCN2CCOCC2)cc1` (stereo not given), the inhibition was 5.8% (inactive).
`Cc1cccc(N2C(=O)SC(N(CC(=O)O)c3cccc(C)c3)C2=O)c1` (stereo not given) was tested, and the inhibition was 76.8% (active).
`CCn1ncc(C2=NOC(C(=O)Nc3ccccc3C(=O)OC)C2)c1C` (stereo not given) was tested, and the inhibition was 5.9% (inactive).
In the case of `COc1cc(C2C(C(=O)c3ccc(C)o3)=C(O)C(=O)N2CCc2ccccc2)ccc1O` (stereo not given), the inhibition is reported as 69.9% (active).
In the case of `Cc1cc(Cl)c(S(=O)(=O)Nc2ccc3c(c2)OCCO3)cc1OCC(N)=O`, the inhibition is reported as -7.6% (inactive).
In the case of `Cc1nn(C)c(C)c1S(=O)(=O)N1CCc2ccccc21`, the inhibition is reported as 8.9% (inactive).
`CCOc1ccc(Cn2nnc(C(=O)Nc3ccc(OC)cc3OC)c2N)cc1` was tested, and the inhibition was -3.7% (inactive).
With `CCC1Oc2ccc(Cl)cc2N(CC(=O)O)C1=O` (stereo not given) the inhibition was 4.3% (inactive).
In the case of `C=CCN(CC=C)C(=O)CN1C(=O)c2ccccc2C1=O`, the inhibition is reported as 13.3% (inactive).
`O=C(c1ccccc1)c1cccn1CC(=O)N1CCN(c2ccc(F)cc2)CC1` was tested, and the inhibition was 0.2% (inactive).
`COCCCN1C(=O)C(=O)/C(=C(/O)c2ccc3c(c2)CC(C)O3)C1c1cccnc1` (stereo not given) was tested, and the inhibition was 33.5% (active).
For `O=C(Cn1nc(Cc2cccnc2)c2ccccc2c1=O)NCC1CCCO1` (stereo not given), the inhibition was 0.4% (inactive).
For `CN1CCCC(OC(=O)COc2ccc(Br)cc2)C1` (stereo not given), the inhibition was -3% (inactive).
With `CCOC(=O)c1ccc(-n2c(C)nc3c(cnn3-c3ccccc3C)c2=O)cc1` the inhibition was -9.5% (inactive).
`COc1cc(C2C(C(=O)Nc3ccc(F)cc3)=C(C)Nc3nc(CCCO)nn32)cc(OC)c1OC` (stereo not given) was tested, and the inhibition was -4.8% (inactive).
For `O=C(Nc1c2c(nn1-c1ccc(F)cc1)CS(=O)C2)C12CC3CC(CC(C3)C1)C2` (stereo not given), the inhibition was -5.4% (inactive).
In the case of `COc1ccc(NC(=O)c2c(SC)nsc2SC)cc1`, the inhibition is reported as 2.1% (inactive).
For `CCOC(=O)c1sc(=S)n(-c2cccc(OC)c2)c1N`, the inhibition was 11% (inactive).
With `CCOc1ccc(N(CC(=O)OC)S(=O)(=O)c2c(C)noc2C)cc1` the inhibition was -18.8% (inactive).
With `CCCOc1ccc(C2C(C(=O)c3ccc(C)o3)=C(O)C(=O)N2CCCn2ccnc2)cc1` (stereo not given) the inhibition was 52.8% (active).
With `Cc1ccnc(N2C(=O)c3ccccc3C2Nc2ccc3c(c2)OCCO3)c1` (stereo not given) the inhibition was -0.2% (inactive).
In the case of `O=C(CSc1nnc(Cn2cnc3ccccc32)o1)c1ccccc1`, the inhibition is reported as 1.9% (inactive).
For `CCCC(NC(=O)c1ccccc1)c1nc2ccccc2n1Cc1ccc(C(=O)OC)o1` (stereo not given), the inhibition was 24.2% (inactive).
With `O=C(C1=C(O)C(=O)N(c2ncccn2)C1c1cccs1)c1ccco1` (stereo not given) the inhibition was -4.1% (inactive).
With `Cn1cccc1Cc1nnc(SCC(=O)NCc2ccc3c(c2)OCO3)n1CCc1ccccc1` the inhibition was 4.8% (inactive).
With `CCn1ncc(C2=NOC(C(=O)N3CCN(c4ccccc4)CC3)C2)c1C` (stereo not given) the inhibition was -5.6% (inactive).
With `Nc1ccc(-n2nncc2-c2ccco2)cc1` the inhibition was 3% (inactive).
`COc1cc(C2C(C#N)=C(C)NC3=C2C(=O)CC(C)(C)C3)ccc1O` (stereo not given) was tested, and the inhibition was 4.9% (inactive).
With `CCOc1cccc(/C(O)=C2/C(=O)C(=O)N(CCOC)C2c2ccncc2)c1` (stereo not given) the inhibition was 4.6% (inactive).
In the case of `COc1ccccc1C1/C(=C(/O)c2ccc(C)cc2)C(=O)C(=O)N1Cc1ccco1` (stereo not given), the inhibition is reported as 4.3% (inactive).
With `Cn1c(=O)cc(OCCCC(=O)N2CCN(c3ccccn3)CC2)c2ccccc21` the inhibition was -0.8% (inactive).
In the case of `Cc1onc(-c2ccccc2Cl)c1C(=O)NCCn1ccc2ccccc21`, the inhibition is reported as 5.6% (inactive).
`CCOC(=O)C1CCN(C(=O)CSc2cc(=O)n(C)c3ccccc23)CC1` was tested, and the inhibition was -1.5% (inactive).
For `COCCNC(=O)Cn1cc2c(n1)CCCCC2`, the inhibition was -5.5% (inactive).
With `O=C(O)[C@@H]1CCCN1c1ncnc2sc3c(c12)CCC3` the inhibition was 8.1% (inactive).
For `CCC(=O)N1CCN=C1SCc1ccc(F)cc1`, the inhibition was 0% (inactive).
